Reference: PubChem BioAssay AID1777 (Sanford-Burnham Center for Chemical Genomics, 2009)
The whole screen tested about 280,000 compounds, of which about 50 (0.02%) were called active. Rule as the data show it: active = activation above about 50% (passing the limit was not always enough); inactive = the rest. The full list was thinned out, with actives kept by preference. Measured potencies and affinities stand elsewhere.

Molecular target: Kappa-type opioid receptor (Homo sapiens) (UniProt P41145)
Experiment: KOR agonists, beta-arrestin recruitment, primary screen, cell-based, luminescence, uHTS (AID 1777)
Settings: at 10 µM, active compounds read high

Sequence of Kappa-type opioid receptor (Homo sapiens) (P41145 whole entry, looked up): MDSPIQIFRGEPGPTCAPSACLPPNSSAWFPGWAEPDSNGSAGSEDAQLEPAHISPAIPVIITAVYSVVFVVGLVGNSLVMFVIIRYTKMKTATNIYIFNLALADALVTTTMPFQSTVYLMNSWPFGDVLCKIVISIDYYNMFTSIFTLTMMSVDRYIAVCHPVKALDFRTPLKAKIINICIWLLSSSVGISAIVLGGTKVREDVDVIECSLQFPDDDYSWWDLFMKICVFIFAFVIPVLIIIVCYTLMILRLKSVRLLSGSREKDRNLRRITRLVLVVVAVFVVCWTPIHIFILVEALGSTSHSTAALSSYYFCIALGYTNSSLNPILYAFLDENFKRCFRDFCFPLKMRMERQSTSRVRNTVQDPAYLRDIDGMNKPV

SMILES	activation
COc1ccc(C(CNC(=O)Cc2ccc(Cl)c(Cl)c2)N(C)C)cc1 (stereo not given)	-2.4% (inactive)
COc1ccc2nc(/N=C/c3c(O)n(-c4cccc(Cl)c4)c(=O)[nH]c3=O)sc2c1	2.9% (inactive)
CCN1C(=O)N(CC)C(=O)C2(Cc3ccccc3N3CCN(c4ccccc4)CC32)C1=O (stereo not given)	2.7% (inactive)
COc1ccc(C(CNC(=O)Cc2ccc(Cl)c(Cl)c2)N2CCCCC2)cc1 (stereo not given)	-2.4% (inactive)
COC(=O)N1CCN(C(=O)Cc2ccc(Cl)c(Cl)c2)C(CN2CCCC2)C1 (stereo not given)	91.3% (active)
